POLI inh: qHTS for Inhibitors of Polymerase Iota; AID 588590, 2011; Pol iota fluorescent replication assay, 10 min; DNA polymerase iota (Homo sapiens), Q9UNA4; 1% of 390,000 active; Potency, µM (highest dose often 115 µM), without a hit: top-dose activity, negative = inhibition, usual class: inhibitors
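Pol iota at 10 nM preincubated 15 min with compounds at room temperature; reaction started with fluorescent substrate, 50 nM final. Fluorescence read kinetically at 0 and 10 min; buffer-only wells as negative control.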
WRN inhibitor: qHTS for Inhibitors of WRN Helicase; 0.46% of 360,000 active; WRN helicase unwinding, fluorescent forked duplex, kinetic; Potency, µM (top dose mostly 114 µM), inactives show at the highest dose activity change, negative = inhibition, most hits filed as inhibitors; further: on the % scale 0 is the no-effect control and ±100 the full control effect; nearly all actives have a fitted effect of over 55% in size
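Enzyme (20 nM final) and test compound sit together 15 min at room temperature before substrate addition. Substrate is a single-forked duplex oligonucleotide (100 nM) labelled with fluorophore and quencher, with 2 mM ATP; helicase unwinding raises red fluorescence, read kinetically.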
POLH inh: qHTS for Inhibitors of Polymerase Eta; DNA polymerase eta (Homo sapiens), Q9Y253; recombinant Pol eta, fluorescent DNA replication assay; Potency, µM (top dose mostly 114 µM), for inactives: top-dose activity change, negative = inhibition, hits mostly inhibitors; 1.2% of 390,000 active; AID 588591, 2011; further: on the % scale 0 is the no-effect control and ±100 the full control effect
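Fluorescent replication assay: 50 nM final substrate added after a 15 min room-temperature compound preincubation with 10 nM enzyme. Signal taken at 0 min and again at 10 min.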
POLB inh: qHTS Assay for Inhibitors of DNA Polymerase Beta | Pol beta primer extension/strand displacement, fluorescence kinetic | 1.3% of 340,000 active | AID 485314, 2010 | Potency, µM (top dose mostly 114 µM), without a hit: at the highest dose activity change, negative = inhibition, hits mostly inhibitors; further: on the % scale 0 is the no-effect control and ±100 the full control effect
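Pol beta (10 nM) was preincubated with compound for 15 min at room temperature. The reaction was then started with 50 nM substrate and read immediately and after a further 10 min at room temperature.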
POLK inh: qHTS for Inhibitors of Polymerase Kappa. DNA polymerase kappa (Homo sapiens), Q9UBT6. purified Pol kappa, fluorescent DNA synthesis assay, 10 min. Potency, µM (titrated, usually from 107 µM), inactives show top-dose activity, negative = inhibition, hits mostly inhibitors. 0.53% of 400,000 active; further: on the % scale 0 is the no-effect control and ±100 the full control effect
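Enzyme at 10 nM met test compounds for 15 min at room temperature. Substrate addition (50 nM final) began the reaction, which was monitored by fluorescence at 0 and 10 min.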
FEN1 inh: qHTS Assay for the Inhibitors of Human Flap endonuclease 1 (FEN1); P39748; Recombinant FEN1 flap cleavage, fluorescence, 15 min; Potency, µM (doses to about 114 µM), for inactives: at the highest dose activity change, negative = inhibition, usual class: inhibitors; 0.35% of 390,000 active; AID 588795, 2011; further: on the % scale 0 is the no-effect control and ±100 the full control effect; nearly all actives have a fitted effect of over 65% in size
Target sequence (P39748 whole entry, looked up): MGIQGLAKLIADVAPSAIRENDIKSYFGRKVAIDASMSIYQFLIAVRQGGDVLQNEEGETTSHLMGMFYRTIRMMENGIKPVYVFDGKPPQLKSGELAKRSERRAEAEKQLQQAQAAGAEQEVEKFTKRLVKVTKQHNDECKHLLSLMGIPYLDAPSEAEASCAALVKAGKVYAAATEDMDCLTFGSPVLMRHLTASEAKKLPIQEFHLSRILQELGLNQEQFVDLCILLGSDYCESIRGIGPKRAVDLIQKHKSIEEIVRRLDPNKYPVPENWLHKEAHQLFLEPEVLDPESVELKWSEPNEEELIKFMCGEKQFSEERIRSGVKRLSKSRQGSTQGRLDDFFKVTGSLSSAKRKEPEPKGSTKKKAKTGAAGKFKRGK
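In this screen, 50 nM flap DNA substrate was added to 10 nM FEN1 pretreated with compound for 15 min at room temperature; cleavage was followed with reads at 0 and 15 min, and Hill fitting gave concentration–response parameters.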
* marks the source's active call; other numbers are inactive results; ? = inconclusive; · = no result shown; [ ] = remark or other dose. Shown are actives, neighbours in structure and some others; about 2.4% of the full set was active somewhere. The call rests on the fitted dose curve; in most records, active means well fitted curve in the direction sought with a large enough effect; inconclusive means small, poorly fitted or top-dose-only effect, or another doubt; inactive means no such curve, though single readings can be large; an effect the other way counts as inactive or inconclusive. Potency means the concentration at half of the fitted maximal effect.

SMILES | POLI inh | WRN inhibitor | POLH inh | POLB inh | POLK inh | FEN1 inh
O=[N+]([O-])c1cc(-c2ccc(/C=N\n3cnnc3)o2)cc([N+](=O)[O-])c1 | 22µM* | -25% | ? | 56µM* | ? | -7%
COc1ccc(C(=O)NC2CCN(CC(=O)NC3CCCCC3)CC2)cc1 | 32% | -1% | -24% | 104% | 0% | -5%
CCOc1ccc(NC(=O)CC2Nc3cccc4cccc(c34)NC2=O)cc1 (centres undefined) | 5µM* | · | 4% | 31% | ? | ?
Cc1noc(C)c1COC(=O)[C@H](C)NS(=O)(=O)c1ccc(Cl)c(Cl)c1 | 3% | 2% | 8% | -1% | 0% | 1%
Cc1ccc(OCC(=O)Nc2ccc(N3CCN(S(C)(=O)=O)CC3)cc2)c(C)c1 | -8% | 3% | -6% | -1% | 8% | -1%
O=C(Nc1ccc2[nH]c(=S)sc2c1)c1ccccc1 | 138% | ? | -15% | 11% | -6% | -5%
COCCn1c(C)cc(C(=O)COC(=O)c2cccc(O)c2)c1C | -2% | -6% | 2% | 8% | 0% | -15%
N#Cc1ccc(CC(=O)c2ccccc2)[nH]c1=O | 83% | 56µM* | -14% | · | -22% | 3%
COc1cc2c(NC3CCN(C)CC3)nc(N3CCCN(C)CC3)nc2cc1OCCCN1CCOCC1 | -16% | · | · | · | -7% | 22µM*
Cc1cc(C(=O)N/N=C/c2ccc(-c3ccccc3Cl)o2)n[nH]1 | -55% | -22% | ? | 10µM* | ? | -7%
CN1CCN(NC(=O)CC(C)(C)C)CC1 | 30% | -4% | -17% | -1% | 3% | -5%
Cc1cccc(/C(N)=N/OC(=O)c2ccoc2C)c1 | -6% | 9% | -14% | 5% | 1% | -1%
CC(=O)N1CCc2cc(S(=O)(=O)NC(Cc3ccccc3)C(=O)O)ccc21 (centres undefined) | 33% | 6%[57.1 µM] | 4% | -9% | 4% | 7%
Cc1[nH]c(=O)nc(SCc2cccc(Cl)c2)c1C#N | 24% | ? | -8% | 71µM* | -20% | -23%
O=C(CCc1ccc(O)cc1)c1c(O)cc(O)cc1O | -21%[58.9 µM] | -3% | -1%[57.1 µM] | 7.1µM* | ? | ?
O=C(/C=C/c1ccccc1)c1ccccc1 | 22µM* | -17%[57.1 µM] | ? | 46% | -19% | -13%
O=c1c(O[C@@H]2O[C@H](CO)C(O)C2O)c(-c2ccc(O)c(O)c2)oc2cc(O)cc(O)c12 (some centres undefined) | 35µM* | -22% | ? | · | 25µM* | ?
COc1cc(/C=C2\C(=N)N3N=CSC3=NC2=O)cc(Br)c1OC(=O)c1ccco1 | ? | -5% | 79µM* | ? | -14% | -4%
Brc1ccc(C2Nc3cccc4cccc(c34)N2)o1 | ? | -21%[57.1 µM] | -8% | 7% | -5% | 28µM*
Cc1cc(C)cc(Nc2cc(C(=O)NC3CCCCC3)c3ccccc3n2)c1 | -2% | · | -28% | 14% | -7% | 4%
Oc1ccc(/C=N/N=C/c2ccc(O)cc2)cc1 | 20% | 7% | -9% | 0% | -1% | -16%
C[C@@H]1CN([C@H](C)CO)C(=O)c2cc(NC(=O)C3CCCCC3)ccc2O[C@@H]1CN(C)Cc1ccc(C(F)(F)F)cc1 | 9% | -2% | -7% | · | -7% | -12%
Cn1c(N)c(C(=O)COC(=O)c2cc(C(F)(F)F)nc3ccccc23)c(=O)n(C)c1=O | · | · | · | 23% | · | ·
Cc1ccc(-c2nnc(SCC(=O)Nc3sc(C)c(C)c3C#N)n2C)cc1 | 9% | -24% | ? | 22µM* | -7% | -11%
Cc1occc1C(=O)N1CCN(c2ccc(Cl)cc2)CC1 | 134% | -4% | -19% | 29% | -14% | -1%
SMILES | POLI inh | WRN inhibitor | POLH inh | POLB inh | POLK inh | FEN1 inh
CCN(CC)CCn1c2ccccc2c2nc3ccccc3nc21 | ? | 2%[11.6 µM] | -16% | ? | ? | 25µM*
O=C1C[C@@H](c2ccc(O)c(O)c2)Oc2c1ccc(O[C@@H]1O[C@H](CO)[C@@H](O)[C@H](O)[C@H]1O)c2O | · | · | · | · | 2.7µM* | ·
O=C(/C=C/c1ccco1)Nc1ccc(F)cc1 | ? | · | · | 32µM* | -2%[60.1 µM] | -4%
CCOC(=O)C1=NNC(C(=O)c2ccccc2)C1c1ccc(OC)cc1 (centres undefined) | 16% | -6% | -17% | · | -7% | 1%
CCOC(=O)c1cccc(NC(=O)c2cnc3ccccc3n2)c1 | -10% | -17% | -20% | 10% | -2% | 5%
O=C(COc1ccc2ccccc2c1)NNC(=O)C(=O)Nc1ccccc1 | ? | -18% | -10% | 40µM* | -17% | 15%
O=C(Nc1cccc(C2OCCCO2)c1)c1cccs1 | 35% | -28%[57.1 µM] | -6% | 13% | -10% | 0%
O=C(CSc1nnc(-c2ccccc2)o1)c1nnc(-c2ccccc2)o1 | -24% | -22% | 20µM* | -24% | -14% | 9%
CCN(C(=O)COC(=O)c1[nH]c(C)c(C(C)=O)c1C)C1CCS(=O)(=O)C1 (centres undefined) | 0% | -1% | 9% | 19% | -2% | -7%
Cc1ccccc1-n1nc2c(c1NC(=O)C(C)C)CS(=O)(=O)C2 | 33% | 3% | 4% | 0% | 6% | 1%
CN(C)S(=O)(=O)c1cccc(C(=O)OCC(=O)Nc2sccc2C(N)=O)c1 | ? | ? | 20µM* | 9% | ? | -13%
COc1ccc(-n2c(O)c(/C=N/NS(=O)(=O)c3cccc([N+](=O)[O-])c3)c3ccccc3c2=O)cc1OC | ? | 14µM* | -11% | -20% | -9% | -9%
O=C(/C=C/c1ccc(O)c(O)c1)c1ccc(O[C@@H]2O[C@H](CO)[C@@H](O)[C@H](O)[C@H]2O)c(O)c1O | · | · | · | · | 0.19µM* | ·
COc1ccc(OC)c(NC(=O)c2cc(S(=O)(=O)N3CCCCC3)c[nH]2)c1 | 6% | 2% | -10% | ? | -12% | -18%
Cc1ccc(C(=O)COC(=O)COc2ccccc2[N+](=O)[O-])s1 | -7% | -4% | ? | · | -16% | 15%
Nc1c(C(=O)Nc2ccc(C(=O)O)cc2)sc2nc3c(cc12)CCCC3 | 20% | · | ? | -23% | -3% | 2%

Compound activity deposited in PubChem BioAssay by National Center for Advancing Translational Sciences (NCATS).
